Assay outcomes as filed in PubChem BioAssay.
ELG1 repair inh: inhibitors of ELG1-dependent DNA repair in HEK293T cells; AID 504467; HEK293T ELG1-luciferase reporter, luminescence, 16 h; DNA damage induced by 5-fluorouridine; actives 2.3% (n = 330,000); Potency, µM (top dose mostly 46.1 µM), actives largely listed as inhibitors; also: nearly all actives have a fitted effect of over 55% in size
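In this reporter screen, reduction of luminescence relative to DMSO vehicle indicated activity. Compounds and 5-fluorouridine were added together to 2,000 cells per well, incubated for 16 hr at 37 °C, then developed with ONE-Glo.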
TDP1 cell CPT: growth inhibition of DT40 Tdp1-/-;hTDP1 cells with camptothecin (screen for TDP1 inhibitors) | chicken DT40 Tdp1-/-;hTDP1 cells + 20 nM CPT, ATP luminescence, 48 h | actives 12% (n = 420,000) | Potency, µM (titrated, usually from 46.2 µM), hits mostly inhibitors; also: nearly all actives have a fitted effect of over 55% in size
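Chicken DT40 Tdp1-/- cells complemented with human TDP1, 400 cells/well, exposed to compounds plus 20 nM camptothecin for at least 48 h at 37 C; viability read as ATP content by CellTiter-Glo luminescence.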
IL1B secr inh: inflammasome signaling inhibition, IL-1 beta readout; THP-1 LPS/ATP IL-1B secretion, AlphaLISA, 16 h; hits give low values; activity change, % at 57.5 µM; actives 4.7% (n = 360,000); AID 743279; in the data active = activity change below about -50%; inconclusive = mostly about -30% to -49%
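Secreted IL-1B measured by AlphaLISA bead assay after 16 h compound exposure of THP-1 cells; compounds (final up to 57.5 uM) added 1 h before LPS (250 ng/mL) and ATP (1.25 mM) stimulation; lower signal means less secretion.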
HT1080 IDH1KD tx: toxicity to HT-1080 IDH1 knockdown cells (counter line). Potency, µM (highest dose often 46.1 µM), hits mostly cytotoxic. HT-1080 IDH1 knockdown viability, ATP luminescence, 48 h. actives 2% (n = 360,000). AID 686971
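Cytotoxicity counter-line: IDH1KD HT-1080, 48 h, CellTiter-Glo. Curves classed by r2, magnitude and activity.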
HT1080NT lethal: kills 2HG-producing HT-1080-NT fibrosarcoma cells; HT-1080-NT fibrosarcoma viability, CellTiter-Glo ATP luminescence, 48 h; Potency, µM (series often up to 46.1 µM), hits mostly cytotoxic; actives 1.6% (n = 360,000); AID 686970;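 also: NT is the 2HG producing partner of a matched IDH1 knockdown line; nearly all actives have a fitted effect of over 55% in size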
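HT-1080-NT; 750 cells/well; 5% FBS RPMI; 48 h compound, 37 degrees C; CellTiter-Glo luminescence; curve fitting and curve-class assignment.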
DT40 TDP1 no CPT: qHTS for Inhibitors of human tyrosyl-DNA phosphodiesterase 1 (TDP1): qHTS in cells in absence of CPT; DT40 Tdp1-/- hTDP1 cells, no CPT, ATP luminescence, 48 h; Potency, µM (doses to about 46.2 µM), hits mostly inhibitors; actives 15% (n = 420,000); AID 686978, 2013; also: nearly all actives have a fitted effect of over 55% in size
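Growth of hTDP1-complemented DT40 Tdp1-knockout cells is measured by ATP luminescence after at least 48 hr compound exposure at 37 °C, with DMSO substituting for the 20 nM CPT used in the parallel screen.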
Large screens that a line does not name were inactive; ! = repeats disagree. Compounds with a hit are over-represented: about 19% of the library has one in this group of screens. Unless noted, calls follow the shape of the dose curve; as a rule, active = well fitted curve in the direction sought with a large enough effect; inconclusive = small, poorly fitted or top-dose-only effect, or another doubt; inactive = no such curve, though single readings can be large; an effect the other way counts as inactive or inconclusive.

O=C(O)c1ccccc1C(=O)Nc1ccc(-n2nc(C(F)(F)F)cc2C(F)(F)F)cc1	none
CCCCCCCCC(c1nc2ccccc2[nH]1)N1CCN=C1c1cc2ccccc2[nH]1 (stereo not drawn)	TDP1 cell CPT 7.3µM, IL1B secr inh -66, HT1080 IDH1KD tx inconclusive, HT1080NT lethal inconclusive, DT40 TDP1 no CPT 6.5µM (no result: ELG1 repair inh)
CCc1ccccc1NC(=O)Cn1nc2c3cc(F)ccc3n(Cc3cccc(C)c3)cc-2c1=O	none (no result: ELG1 repair inh, IL1B secr inh, HT1080 IDH1KD tx, HT1080NT lethal)
CCOC(=O)c1nc(NNC(=O)c2ccc([N+](=O)[O-])cc2)sc1C	ELG1 repair inh 16µM, TDP1 cell CPT inconclusive, HT1080 IDH1KD tx 7.3µM, HT1080NT lethal inconclusive, DT40 TDP1 no CPT inconclusive
COc1ccccc1N1CCN(c2ncnc3c2nc2n3CCCC2)CC1	TDP1 cell CPT 18.4µM, DT40 TDP1 no CPT 18.4µM (no result: ELG1 repair inh, IL1B secr inh, HT1080 IDH1KD tx, HT1080NT lethal)
Cc1oc2ccc(O)c(CN(C)Cc3ccccc3)c2c1C(=O)Nc1cccc(Cl)c1C	TDP1 cell CPT 6.5µM, DT40 TDP1 no CPT 6.5µM (no result: ELG1 repair inh, IL1B secr inh, HT1080 IDH1KD tx, HT1080NT lethal)
O=C(c1cc2ccccc2oc1=O)N(Cc1cccs1)CC1CCCO1 (stereo not drawn)	TDP1 cell CPT inconclusive, DT40 TDP1 no CPT inconclusive
C=C1C2=C(C(=O)N1OC)[C@@H](O)[C@@](C)(O)[C@@H](CCCCC)O2	TDP1 cell CPT 15µM, IL1B secr inh -83, HT1080 IDH1KD tx inconclusive, HT1080NT lethal inconclusive, DT40 TDP1 no CPT 13µM (no result: ELG1 repair inh)
Cc1nn(C)cc1NC(=O)CCSc1nc(-c2ccco2)cc(C(F)(F)F)n1	DT40 TDP1 no CPT inconclusive
O=C(Nc1ccc2nc(SCC(=O)N3CCOCC3)sc2c1)c1ccc(Br)cc1	TDP1 cell CPT inconclusive, DT40 TDP1 no CPT 2.3µM (no result: ELG1 repair inh, IL1B secr inh, HT1080 IDH1KD tx, HT1080NT lethal)
CCOC(=O)N1CCC(NC(=O)CSCc2cnn(-c3ccccc3)c2-n2cccc2)CC1	TDP1 cell CPT inconclusive, DT40 TDP1 no CPT inconclusive
C#CCN(Cc1nc(N2CCOCC2)c2ccc(Cl)cc2n1)Cc1ccco1	DT40 TDP1 no CPT inconclusive (no result: ELG1 repair inh, IL1B secr inh, HT1080 IDH1KD tx, HT1080NT lethal)
CCCc1ccc(OC(=O)c2ccc(O)cc2Cl)cc1	ELG1 repair inh inconclusive, TDP1 cell CPT inconclusive, IL1B secr inh -84, HT1080 IDH1KD tx inconclusive, HT1080NT lethal inconclusive, DT40 TDP1 no CPT inconclusive
CN(C)C(=O)COC(=O)c1ccccc1OCC(=O)Nc1ccc(SC(F)F)cc1	ELG1 repair inh inconclusive, TDP1 cell CPT inconclusive, HT1080NT lethal inconclusive, DT40 TDP1 no CPT 9.2µM
Cc1oc2ccc(O)c(CN(C)C)c2c1C(=O)c1ccccc1	TDP1 cell CPT inconclusive, DT40 TDP1 no CPT inconclusive
CC1=C(C(=O)OC(C)C)C(c2ccc(C)o2)C(C(=O)OC(C)C)=C(C)N1	ELG1 repair inh 18µM, DT40 TDP1 no CPT inconclusive (no result: IL1B secr inh)
CSc1nc(Cl)cc(Nc2ccc(O)cc2)n1	ELG1 repair inh inconclusive, TDP1 cell CPT inconclusive, HT1080 IDH1KD tx 13µM, HT1080NT lethal 16µM, DT40 TDP1 no CPT inconclusive
Cc1ccccc1-n1ncc2c1CC(C)(C)CC2NC(=O)CCC1=NNC(=O)CC1 (stereo not drawn)	none
CCOCCCNC(=S)N1CCCN(c2nc3cc(C)cc(C)c3cc2C#N)CC1	ELG1 repair inh inconclusive, TDP1 cell CPT 18µM, HT1080NT lethal inconclusive, DT40 TDP1 no CPT 21µM
CC(C)(C)c1cc2nc(NCCc3ccc(S(N)(=O)=O)cc3)ccn2n1	none (no result: ELG1 repair inh)
CCC(C)[C@H]1CNC(=S)N1CCC12CC3CC(CC(C3)C1)C2 (stereo partly drawn)	TDP1 cell CPT 16µM, DT40 TDP1 no CPT 15µM
